Test results taken from the supplement of paper PMC8728848.
This excerpt belongs to a sample that is enriched for the strongest signals.

Assays:
Test in all cases: glycan array binding signal (z-score within array); higher = stronger binding
Settings in all cases: glycan notation: IUPAC condensed, linker removed
[1] = target: Fuc(a1-2)Gal(b1-3)GalNAc(b1-3)Gal
How it was run: (§1)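 Arrays were curated from the Consortium for Functional Glycomics database, 3228 in total, and kept only where the protein sequence was available. Binding is expressed as a within-array Z-score. This score was averaged across arrays of the same protein sequence at different concentrations or buffers and across linkers, and negative values can be read as non-binding.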

[2] = target: Fuc(a1-2)Gal(b1-3)[Fuc(a1-4)]GlcNAc(b1-3)[Fuc(a1-3)[Gal(b1-4)]GlcNAc(b1-6)]Gal(b1-4)Glc
How it was run: as §1

[3] = target: Fuc(a1-2)[GalNAc(a1-3)]Gal(b1-3)GalNAc(b1-3)Gal(a1-4)Gal(b1-4)Glc
How it was run: as §1

[4] = target: Fuc(a1-2)[GalNAc(a1-3)]Gal(b1-4)[Fuc(a1-3)]GlcNAc
How it was run: as §1

[5] = target: Fuc(a1-3)[Gal(b1-4)]Glc6S
How it was run: as §1

[6] = target: Fuc(a1-3)[Gal(b1-4)]GlcNAc(b1-6)GalNAc
How it was run: as §1

[7] = target: Gal(a1-3)Gal(b1-3)GlcNAc(b1-6)GalNAc
How it was run: as §1

Gal(a1-3)Gal(b1-4)GlcNAc = target: Gal(a1-3)Gal(b1-4)GlcNAc
How it was run: as §1

[8] = target: Gal(a1-3)Gal(b1-4)[Fuc(a1-3)]GlcNAc
How it was run: as §1

Gal(a1-3)GalNAc = target: Gal(a1-3)GalNAc
How it was run: as §1

[9] = target: Gal(a1-3)[Gal(a1-4)]Gal(b1-4)GlcNAc
How it was run: as §1

Gal(a1-4)Gal(b1-4)Glc = target: Gal(a1-4)Gal(b1-4)Glc
How it was run: as §1

Gal(b1-3)Gal = target: Gal(b1-3)Gal
How it was run: as §1

Gal(b1-3)GalNAc(b1-3)Gal = target: Gal(b1-3)GalNAc(b1-3)Gal
How it was run: as §1

[10] = target: Gal(b1-3)GalNAc(b1-4)Gal(b1-4)Glc
How it was run: as §1

[11] = target: Gal(b1-3)GlcNAc(b1-2)Man(a1-3)[Gal(b1-3)GlcNAc(b1-2)Man(a1-6)]Man(b1-4)GlcNAc(b1-4)[Fuc(a1-6)]GlcNAc
How it was run: as §1

[12] = target: Gal(b1-3)[GlcNAc(b1-6)]GalNAc
How it was run: as §1

Gal(b1-4)GlcNAc = target: Gal(b1-4)GlcNAc
How it was run: as §1

[13] = target: Gal(b1-4)GlcNAc(b1-2)Man(a1-3)[Gal(b1-4)GlcNAc(b1-2)Man(a1-6)][Gal(b1-4)GlcNAc(b1-4)]Man(b1-4)GlcNAc(b1-4)[Fuc(a1-6)]GlcNAc
How it was run: as §1

[14] = target: Gal(b1-4)GlcNAc(b1-2)Man(a1-6)Man(b1-4)GlcNAc(b1-4)GlcNAc
How it was run: as §1

[15] = target: Gal(b1-4)GlcNAc(b1-2)[Gal(b1-4)GlcNAc(b1-6)]Man(a1-6)[GlcNAc(b1-4)][Gal(b1-4)GlcNAc(b1-2)Man(a1-3)]Man(b1-4)GlcNAc(b1-4)GlcNAc
How it was run: as §1

[16] = target: Gal(b1-4)GlcNAc(b1-3)Gal(b1-4)GlcNAc(b1-3)Gal(b1-4)GlcNAc(b1-2)[Gal(b1-4)GlcNAc(b1-3)Gal(b1-4)GlcNAc(b1-3)Gal(b1-4)GlcNAc(b1-6)]Man(a1-6)[Gal(b1-4)GlcNAc(b1-3)Gal(b1-4)GlcNAc(b1-3)Gal(b1-4)GlcNAc(b1-2)Man(a1-3)]Man(b1-4)GlcNAc(b1-4)[Fuc(a1-6)]GlcNAc
How it was run: as §1

[17] = target: Gal(b1-4)GlcNAc(b1-3)[GlcNAc(b1-6)]Gal(b1-4)GlcNAc
How it was run: as §1

Gal3S(b1-3)GalNAc = target: Gal3S(b1-3)GalNAc
How it was run: as §1

[18] = target: Gal3S(b1-4)[Fuc(a1-3)]Glc6S
How it was run: as §1

Gal4S6S(b1-4)GlcNAc = target: Gal4S6S(b1-4)GlcNAc
How it was run: as §1

GalNAc(b1-3)Gal = target: GalNAc(b1-3)Gal
How it was run: as §1

GalNAc(b1-4)GlcNAc = target: GalNAc(b1-4)GlcNAc
How it was run: as §1

[19] = target: GalNAc(b1-4)GlcNAc(b1-2)Man(a1-3)[GalNAc(b1-4)GlcNAc(b1-2)Man(a1-6)]Man(b1-4)GlcNAc(b1-4)GlcNAc
How it was run: as §1

Glc(b1-6)Glc = target: Glc(b1-6)Glc
How it was run: as §1

[20] = target: GlcNAc(b1-2)[GlcNAc(b1-4)]Man(a1-3)[GlcNAc(b1-4)][GlcNAc(b1-2)Man(a1-6)]Man(b1-4)GlcNAc(b1-4)GlcNAc
How it was run: as §1

GlcNAc(b1-3)Gal(b1-4)Glc = target: GlcNAc(b1-3)Gal(b1-4)Glc
How it was run: as §1

Kdn(a2-3)Gal(b1-4)GlcNAc = target: Kdn(a2-3)Gal(b1-4)GlcNAc
How it was run: as §1

[21] = target: Man(a1-3)[Man(a1-6)]Man(a1-6)[Man(a1-3)]Man(b1-4)GlcNAc(b1-4)GlcNAc
How it was run: as §1

[22] = target: Neu5Ac(a2-3)Gal(b1-4)GlcNAc
How it was run: as §1

Neu5Ac(a2-6)Gal(b1-4)Glc = target: Neu5Ac(a2-6)Gal(b1-4)Glc
How it was run: as §1

[23] = target: Neu5Ac(a2-6)Gal(b1-4)GlcNAc(b1-2)Man(a1-3)[Neu5Ac(a2-3)Gal(b1-4)GlcNAc(b1-2)Man(a1-6)]Man(b1-4)GlcNAc(b1-4)GlcNAc
How it was run: as §1

[24] = target: Neu5Ac(a2-6)Gal(b1-4)GlcNAc(b1-2)Man(a1-6)Man(b1-4)GlcNAc(b1-4)GlcNAc
How it was run: as §1

[25] = target: Neu5Ac(a2-6)Gal(b1-4)GlcNAc(b1-6)GalNAc
How it was run: as §1

[26] = target: Neu5Ac(a2-8)Neu5Ac(a2-3)Gal(b1-3)GalNAc(b1-4)[Neu5Ac(a2-3)]Gal(b1-4)Glc
How it was run: as §1

[27] = target: Neu5Ac(a2-8)Neu5Ac(a2-3)Gal(b1-3)GalNAc(b1-4)[Neu5Ac(a2-8)Neu5Ac(a2-3)]Gal(b1-4)Glc
How it was run: as §1

[28] = target: Neu5Ac(a2-8)Neu5Ac(a2-3)[GalNAc(b1-4)]Gal(b1-4)Glc
How it was run: as §1

[29] = target: Neu5Gc(a2-3)Gal(b1-4)GlcNAc
How it was run: as §1

[30] = target: Neu5Gc(a2-3)Gal(b1-4)GlcNAc(b1-3)Gal(b1-4)GlcNAc(b1-2)Man(a1-3)[Neu5Gc(a2-3)Gal(b1-4)GlcNAc(b1-3)Gal(b1-4)GlcNAc(b1-2)Man(a1-6)]Man(b1-4)GlcNAc(b1-4)GlcNAc
How it was run: as §1

[31] = target: Neu5Gc(a2-3)Gal(b1-4)[Fuc(a1-3)]GlcNAc
How it was run: as §1

B1: HFR-3 (Triticum aestivum) (protein)
chain: MKGLLLCALALAFAAVTTHAQLQSCPTRCGKQADGMECPNNLCCSKDGYCGLGVDYCSAGAGCQSGACYDNKICGAQANGTLCRNNHCCSSGGRCGYGREYCSNGCQGGPCWADLKCGHLDNGKLCPNNLCCSQYGYCGLGPEFCGTGCQNGACSTDKPCGNKANGAPCTNNYCCSQYGSCGLGKDYCGTGCQNGACN
In the case of B1, the “glycan array binding signal (z-score)” value [1] is reported as -0.52, the “glycan array binding signal (z-score)” value [2] is reported as -0.893 and the “glycan array binding signal (z-score)” value [3] is reported as -1.32. For the same binder, the “glycan array binding signal (z-score)” value [4] was -0.585, the “glycan array binding signal (z-score)” value [5] was -1.23 and the “glycan array binding signal (z-score)” value [6] was -1.31. The “glycan array binding signal (z-score)” value [7] was -0.577, the “glycan array binding signal (z-score)” value (Gal(a1-3)Gal(b1-4)GlcNAc) was 0.079 and the “glycan array binding signal (z-score)” value [8] was -0.409. For the same binder, the “glycan array binding signal (z-score)” value (Gal(a1-3)GalNAc) was 2.1, the “glycan array binding signal (z-score)” value [9] was 1.2 and the “glycan array binding signal (z-score)” value (Gal(a1-4)Gal(b1-4)Glc) was 2.12. For the same binder, the “glycan array binding signal (z-score)” value (Gal(b1-3)Gal) was -0.289, the “glycan array binding signal (z-score)” value (Gal(b1-3)GalNAc(b1-3)Gal) was -0.312 and the “glycan array binding signal (z-score)” value [10] was 2.24. For the same binder, the “glycan array binding signal (z-score)” value [11] was 0.089, the “glycan array binding signal (z-score)” value [12] was -0.111 and the “glycan array binding signal (z-score)” value (Gal(b1-4)GlcNAc) was -0.853. For the same binder, the “glycan array binding signal (z-score)” value [13] was -0.212, the “glycan array binding signal (z-score)” value [14] was -0.488 and the “glycan array binding signal (z-score)” value [15] was 1.51. The “glycan array binding signal (z-score)” value [16] was 2.51, the “glycan array binding signal (z-score)” value [17] was -0.381 and the “glycan array binding signal (z-score)” value (Gal3S(b1-3)GalNAc) was 1.67. The “glycan array binding signal (z-score)” value [18] was 6.1, the “glycan array binding signal (z-score)” value (Gal4S6S(b1-4)GlcNAc) was 0.828 and the “glycan array binding signal (z-score)” value (GalNAc(b1-3)Gal) was 1.25. For the same binder, the “glycan array binding signal (z-score)” value (GalNAc(b1-4)GlcNAc) was 2.48, the “glycan array binding signal (z-score)” value [19] was 0.738 and the “glycan array binding signal (z-score)” value (Glc(b1-6)Glc) was -0.1.

B2: PX14343B-bfa-546-20-546 (Bacteroides fragilis) (protein)
chain: CDLERYPLTDLSEETFWNSESNAELALTSLYRGSLTDGVEYNPSDWWSYHGMIMMEHLSDNAFDRRGENNPFFKISSGNLTADNAFIKRYWETSYKRIGYCNRFLVGIQNSSESEKKTRMIAEARFLRATQYFYLASYFKNVPLVENVLTGEEANNVTKTSQADILKWCVTEFTAAAADLPRFSAIPAGEAGRACKQAALAFLGRTCMLQKDWKSGAKAFHDIMELGDNAINANYQELFYPSTGTSNKENIFYIQYLENYLGTGLPQHALSAKDGGWSLVNPAADLYESYEFKDGTPFSYDDPRYDPSNLGKDRDPRLDYTIYYNGAIFMGTEYKMSPDYSAAKKEKLDYTSEASRTGFMMRKYFEESTPINDVQSANGLTPVIRYAEVLLGYLECLVEDNQTITQGILDETINAVRGRASVNMPPVTEVTPAKLREIVRHERRIELAMEGIRYWDIMRWGIAHEVLSQKIWGAPYPGSTQYATTTKEVDPTGNYRWYVGKRAFRNPTDYTWPIPQSEQNINPNLRD
With B2 the “glycan array binding signal (z-score)” value [20] was -0.124, the “glycan array binding signal (z-score)” value (GlcNAc(b1-3)Gal(b1-4)Glc) was -0.13 and the “glycan array binding signal (z-score)” value (Kdn(a2-3)Gal(b1-4)GlcNAc) was -0.123. The “glycan array binding signal (z-score)” value [21] was -0.104, the “glycan array binding signal (z-score)” value [22] was -0.121 and the “glycan array binding signal (z-score)” value (Neu5Ac(a2-6)Gal(b1-4)Glc) was -0.122. The “glycan array binding signal (z-score)” value [23] was -0.127, the “glycan array binding signal (z-score)” value [24] was -0.119 and the “glycan array binding signal (z-score)” value [25] was -0.123. For the same binder, the “glycan array binding signal (z-score)” value [26] was -0.129, the “glycan array binding signal (z-score)” value [27] was -0.12 and the “glycan array binding signal (z-score)” value [28] was -0.131. For the same binder, the “glycan array binding signal (z-score)” value [29] was -0.122, the “glycan array binding signal (z-score)” value [30] was -0.129 and the “glycan array binding signal (z-score)” value [31] was -0.113.
